Laboratory results reported in PubChem BioAssay (NCATS).
Inconclusive results are not listed. The source made the active and inactive calls. Calls come from the whole dose curve; as a rule, active = well fitted cell-killing curve with a large enough effect; inconclusive = small, poorly fitted or top-dose-only effect, or effect the other way; inactive = flat fitted curve, though single readings scatter.

Tested on: PA-1
Assay: Primary qHTS to identify gynecologic anti-cancer compounds using libraries of approved drugs and bioactive compounds (AID 1345084); note: nearly all actives have a fitted effect of over 55% in size
Conditions: Gynecologic cancer cell panel viability, ATPlite luminescence, 48 h; series mostly up to 57.5 µM; activity change, negative = cytotoxicity: at the top concentration
Method in brief: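 In this quantitative HTS, cell killing is estimated from loss of ATP-dependent luciferase light. Cells see five compound concentrations over a 48 h exposure.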
% is set by controls: 0 for no effect and ±100 for the full control effect; potency is the fitted concentration of half-maximal effect.

SMILES	activity change, negative = cytotoxicity	Potency
CN(C)CCCSc1ccccc1NC(=O)/C=C/c1ccccc1	-21.8% (inactive)	
N[C@@H](Cc1cc(I)c(Oc2ccc(O)c(I)c2)c(I)c1)C(=O)O	3.84% (inactive)	
O=C(O)CCC(=O)c1ccc(-c2ccccc2)cc1	-13.8% (inactive)	
CC(=O)Nc1ccc(NC(=S)NC(=O)c2ccc(C(C)(C)C)cc2)cc1		10 µM (active)
C/C(=C\C(=O)OCCCCCCCCC(=O)O)C[C@@H]1OC[C@H](C[C@@H]2O[C@H]2[C@@H](C)[C@H](C)O)[C@@H](O)[C@H]1O	0.886% (inactive)	
O=C(O)Cc1cc(I)c(Oc2ccc(O)c(I)c2)c(I)c1	6.33% (inactive)	
CC(C)(C)c1ccc(CN2CCN(C(c3ccccc3)c3ccc(Cl)cc3)CC2)cc1 (stereo not drawn)	3.82% (inactive)	
COc1ccc2nc(NC(=O)Nc3ccccc3)sc2c1		25.1 µM (active)
C[C@]12CC[C@@H]3c4ccc(OC(=O)c5ccccc5)cc4CC[C@H]3[C@@H]1CC[C@@H]2O	-22% (inactive)	
CO[C@H]1C[C@@H]2CC[C@@H](C)[C@@](O)(O2)C(=O)C(=O)N2CCCC[C@H]2C(=O)O[C@H]([C@H](C)C[C@@H]2CC[C@@H](OC(=O)C(C)(CO)CO)[C@H](OC)C2)CC(=O)[C@H](C)/C=C(\C)[C@@H](O)[C@@H](OC)C(=O)[C@H](C)C[C@H](C)/C=C/C=C/C=C/1C	-20.1% (inactive)	
O=C(OCc1ccccc1)c1ccc(O)cc1	-5.37% (inactive)	
O=C1c2ccccc2C(=O)c2c1ccc(O)c2O	-16% (inactive)	
COc1ccc(C[C@H](C)NC[C@@H](O)c2ccc(O)c(NC=O)c2)cc1	-29.6% (inactive)	
C=C1[C@H](CO)[C@@H](O)C[C@@H]1n1cnc2c(=O)[nH]c(N)nc21	2.65% (inactive)	
CC1CC(OC(=O)C(O)c2ccccc2)CC(C)(C)C1 (stereo not drawn)	4.04% (inactive)	
CCN(CC)CCOCCOC(=O)C(CC)(CC)c1ccccc1	-0.989% (inactive)	
C[C@H]1O[C@@H](O[C@H]2[C@@H](O)C[C@H](O[C@H]3[C@@H](O)C[C@H](O[C@H]4CC[C@@]5(C)[C@H](CC[C@@H]6[C@@H]5C[C@@H](O)[C@]5(C)[C@@H](C7=CC(=O)OC7)CC[C@]65O)C4)O[C@@H]3C)O[C@@H]2C)C[C@H](O)[C@@H]1O		0.282 µM (active)
C=C1CC[C@H](O)CC1=C/C=C1\CCC[C@]2(C)[C@@H]([C@H](C)/C=C/[C@H](C)C(C)C)CC[C@@H]12	-1.06% (inactive)	
